Compounds with a hit are over-represented: about 0.87% of the library has one in this group of screens.
APE1 inh = blocks human APE1 abasic DNA cleavage; P27695; recombinant APE1, TAMRA/BHQ-2 abasic DNA cleavage fluorescence; Potency, µM (titrated, usually from 65.8 µM), inactives show at the highest dose activity change, negative = inhibition, actives largely listed as inhibitors; 350,000 compounds, 0.35% hits; AID 2517;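 further: plate controls were vehicle for no effect and reference inhibitor for full effect; nearly all actives have a fitted effect of over 55% in size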
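Substrate: short duplex with […] THF abasic site, 5'-TAMRA and 3'-BHQ-2, 50 nM final. APE1 at 0.75 nM, preincubated 15 min RT with compound. Fluorescence increase from first to third read measured activity.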
KAT2A inh = blocks human GCN5L2 histone acetyltransferase; Q92830; GCN5L2 HAT assay, ThioGlo1 CoA-SH fluorescence; Potency, µM (titrated, usually from 58.9 µM), for inactives: at the highest dose activity change, negative = inhibition, usual class: inhibitors; 390,000 compounds, 0.21% hits; AID 504327
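qHTS, 1536-well. 20nM enzyme, pH 7.5 HEPES/EDTA/Tween-20 buffer; 15 min compound preinc., RT. Start: 75uM H3(1-25), 70uM AcCoA, 50uM ThioGlo1. Read Ex340/Em540 at t=0 (autofluorescence flag) and t=20 min.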
RECQ1 helicase = RECQ1 (human) helicase inhibition; P46063; RECQ1 DNA unwinding, red fluorescence kinetic read; Potency, µM (highest dose often 57.3 µM), for the others: top-dose activity, negative = inhibition, hits mostly inhibitors; 240,000 compounds, 0.54% hits; AID 2549;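 further: plate controls were vehicle for no effect and no enzyme for full effect; nearly all actives have a fitted effect of over 30% in size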
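RECQ1T1 50 nM; forked duplex (20 bp + 30-nt ss tails) 200 nM, ATP 2 mM final; pH 8.0, 2 mM MgCl2, 2.5 ug/ml poly(dI-dC); 15 min compound preincubation; discontinuous kinetic read over 2 h at RT.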
BLM helicase inh = Bloom syndrome helicase (human) inhibition. P54132. recombinant BLM DNA unwinding, fluorescence dequenching. Potency, µM (top dose mostly 56.1 µM), for the others: at the highest dose activity change, negative = inhibition, actives largely listed as inhibitors. 350,000 compounds, 0.2% hits;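 further: plate controls were vehicle for no effect and no enzyme for full effect; nearly all actives have a fitted effect of over 35% in size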
TDP1 block = blocks human tyrosyl-DNA phosphodiesterase 1 | Q9NUW8 | recombinant TDP1, AlphaScreen DNA substrate cleavage | Potency, µM (highest dose often 130 µM), without a hit: at the highest dose activity change, negative = inhibition, actives largely listed as inhibitors | 350,000 compounds, 0.28% hits | AID 485290; further: nearly all actives have a fitted effect of over 40% in size
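Compounds were preincubated with Tdp1 (1 nM final) for 15 min at room temperature before substrate (15 nM final) started a 5 min reaction; beads (10 ug/ml final) were then added for 10 min before AlphaScreen detection.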
* marks the source's active call; other numbers are inactive results; i = inactive; u = inconclusive; x = not tested or not shown; ! = a repeat was not active; [ ] = remark or other dose. The call rests on the fitted dose curve; in most records, active means well fitted curve in the direction sought with a large enough effect; inconclusive means small, poorly fitted or top-dose-only effect, or another doubt; inactive means no such curve, though single readings can be large; an effect the other way counts as inactive or inconclusive. Unless noted, on the % scale 0 is the no-effect control and ±100 the full control effect; potency means the concentration at half of the fitted maximal effect.

SMILES	APE1 inh	KAT2A inh	RECQ1 helicase	BLM helicase inh	TDP1 block
Cc1cc(C(=O)O)ccc1-n1c(C)cc(/C=C2\SC(=O)NC2=O)c1C	12%	1%	x	0%	-3%
Cc1nn(-c2ccccc2)c2nc(C(F)F)cc(C(F)F)c12	19%	-4%	x	x	56µM*
O=C(NOC(=O)c1ccccc1)c1ccccc1	6%	35µM*	-4%	-2%	5%
CCOC(=O)c1ncc2[nH]c3cccc(OC(C)C)c3c2c1C	-5%	3%	i	-10%	17%
COC(=O)CCCC1=CC2=CC(=O)C(C)(OC(=O)C3CCCC3)C(=O)C2=CO1 (configuration not stated)	2%	-1%	u	-1%	-1%
CN(C)Cc1ccccc1-c1cncnc1NCc1ccccc1	0%	2%	6%	-13%	x
Cc1csc2nc(COc3ccccc3NC(=O)c3ccccc3Cl)cc(=O)n12	x	2%	x	1%	1%
O=S(=O)(c1cccc(O)c1)N1CCN(S(=O)(=O)c2c(F)cccc2F)CC1	x	x	x	x	1%
CCCCNc1c2c3c(cccc3n(C)c1=O)C(=O)c1ccccc1-2	-3%	-11%	32µM*	-13%	x
Cc1ccnc(NC(=S)NC(=O)/C=C/c2ccco2)c1	u	1%	u	-13%	2%
COc1ccc(COC(=O)c2c(C)nn(-c3ccccc3)c2Cl)cc1	-1%	-5%	x	-8%	56µM*
CCCCN(C(=O)CN1CC(C)OC(C)C1)c1c(N)n(CC(C)C)c(=O)[nH]c1=O (configuration not stated)	18%	-2%	-5%	3%	5%
CCOc1ccc(NC(=O)CN(C)C(=O)c2cc(S(=O)(=O)N3CCCCC3)ccc2C)cc1OCC	9%	3%	x	x	x
CC(C)(C)OC(=O)C1=NOC2(C=CC(=O)C=C2)C1	u	x	-3%	1%	5%
Cn1cncc1C#Cc1ccc2cc(C3(O)CCCCC3)oc(=O)c2c1	4%	-6%	x	x	56µM*
CC(C)(C)OC(=O)C[C@@H]1C/C=C\C[C@@H](CC(=O)N(CCO)Cc2ccccc2)C(=O)N[C@H](C(C)(C)C)COC1=O	12µM*	0%	x	x	-3%
COc1cc2c(cc1OC)C1O[C@](c3ccsc3)(C2)Oc2cc(-c3ccccc3)oc(=O)c21	-3%[12.4 µM]	-13%[12.7 µM]	x	-12%[12.4 µM]	x
O=C(N/N=C/c1c[nH]c2ccccc12)c1cc(-c2ccccc2)n[nH]1	8%	-4%	25µM*	-19%	8%
O=C(N/N=C/c1cn(-c2cccs2)nc1-c1ccccc1)c1ccccc1O	2%	-29%	-2%	20µM*	-3%
CSc1ncc(CN2CCN(C3CCCCC3)C(CCO)C2)cn1 (configuration not stated)	2%	14µM*	-12%	-3%	3%
COc1cc(-c2cc(-c3ccc(O)cc3)nc(N)c2C#N)ccc1O	10%	7%	0%	4%	0%
N=C1/C(=C\c2ccc(OC(=O)c3ccc(F)cc3)cc2)C(=O)N=C2SC(N3CCOCC3)=NN12	-25%	-16%	x	-8%	56µM*
O=[N+]([O-])c1cc(Br)cc(C=Nc2ccc3c(c2)OCO3)c1O	-5%	-8%	u	14µM*	9%
CC(C)(C)Nc1oc(-c2ccccc2)nc1-c1ccccc1	7%	x	1%	1%	7%
Cc1ccc(Nc2c(-c3ccccc3O)nc3cnccn23)cc1	-6%	-8%	i	-11%	3%
SMILES	APE1 inh	KAT2A inh	RECQ1 helicase	BLM helicase inh	TDP1 block
C=CCn1c(COc2ccc(F)cc2)nnc1SCC(=O)NC1CCCC1	3%	-4%	x	x	x
Cc1cc(O)c2c(c1O)C(=O)C(O)=C(O)C2=O	6.3µM*	x	10µM*	-28%	-12%
COc1ccccc1-c1nccc(NC2CCNCC2)n1	-2%	1%	i	45%	x
Cc1ccc(NS(=O)(=O)c2cc3c(cc2N(C)C)NC(=O)CC3)cc1C	x	x	x	x	0%
CCn1c(SCC(=O)c2cc(C)n(-c3ccc(C(=O)OC)cc3)c2C)nnc1-c1cccnc1	-2%	-20%	i	2%	8%
CCOc1ccc2noc3c2c1C(=O)c1ccccc1-3	-4%	-22%	i	-6%	5%
CCOC(=O)c1cc(-c2ccccc2C)nn1Cc1cc(CC)no1	6%	-10%	x	x	56µM*
COc1ccc(-c2csc(NC(=O)CSc3nc4ccccc4c(=O)[nH]3)n2)cc1	21%[12.4 µM]	-10%	x	-15%	79µM*
CCCCCC(=O)Cc1cc(O)cc2c1C(=O)Oc1cc(O)c(C(=O)O)c(CCCCC)c1O2	6%	-24%	16µM*	u	x
Cc1noc(C)c1-c1cncnc1NC1CC1	7%	-9%	-13%	1%	28µM*
O=C(N/N=C/c1cn(-c2ccccc2)nc1-c1ccc2c(c1)OCCO2)c1ccncc1	-9%	-17%	-14%	-15%	50µM*
O=C(O)CSc1c2c(nc3cc(C(=O)Nc4ccc(F)c(Cl)c4)ccc13)CCCC2	-45%	-21%	x	-23%	56µM*
O=C1NC(=S)N/C1=C/c1cccn1-c1ccc([N+](=O)[O-])cc1	u	-19%	28µM*	-18%	1%
Nc1ccccc1N=c1ssnc1Cl	10%	28µM*	-15%	-2%	4%
CN(C)c1ncc2nc(-c3ccccc3)c(=O)n(C3CC3)c2n1	1%	22µM*	-1%	-3%	x
C/C(=C\C=C(C#N)C#N)c1cc(C#N)c(N)o1	u	-5%	14µM*	u	8%
CCc1c(C)nc2cc(-c3ccccc3)[nH]n2c1=O	17%	0%	x	3%	x
CCc1ccccc1OCC(=O)Nc1ccc(S(=O)(=O)Nc2nc(C)cc(C)n2)cc1	x	0%	x	-6%	2%
CC(=O)Nc1ccc(S(=O)(=O)c2ccc([N+](=O)[O-])cc2)cc1	65%	1%	x	-5%	x
COc1ccc(C(=O)COC(=O)c2ccc(Cl)nc2)c(OC)c1	-31%	-13%	x	x	50µM*
O=C1NC(=Nc2ccc(O)cc2)S/C1=C/c1ccco1	u	-4%	-5%	-8%	-4%

Compound activity (PubChem)
